Test results reported in PubChem BioAssay AID687001 (Broad Institute, 2013).
Potency and affinity values are given separately. Activity calls are given as the source filed them.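 Rule for the calls: active = signal-lowering compounds whose fitted half-maximal concentration is at or below twice the top tested dose in every run; inconclusive = runs disagree, flat 30 to 70% inhibition, or poor curve fit; inactive = the rest.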

Target: Protein S100-A4 (Homo sapiens) (UniProt P26447)
Assay: S100A4-myosin IIA binding inhibitor potency, dose response, biochemical, fluorescence polarization, cherry-picked hits (AID 687001)
Details: FP, S100A4/TAMRA-myosin IIA peptide binding; series mostly up to 11 µM

Sequence of Protein S100-A4 (Homo sapiens) (P26447 whole entry, looked up): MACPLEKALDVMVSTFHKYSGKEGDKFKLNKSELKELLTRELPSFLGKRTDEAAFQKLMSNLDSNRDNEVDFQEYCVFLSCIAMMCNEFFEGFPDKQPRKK

Cc1ccc(C(=O)COC(=O)C2CC3CCCC(C2)C3=O)cc1[N+](=O)[O-] (stereo not drawn)
outcome: inactive

CCCC(=O)Nc1ccc2c(c1)C(=O)N(C)C[C@H](OC)[C@H](C)CN(Cc1ccccc1)[C@H](C)CO2
outcome: inactive

CCCNC(=O)[C@@H]1[C@@H](CO)[C@@H]2Cn3c(cccc3=O)[C@@H]2N1C(=O)C1CCC1
outcome: inactive

CC(C)NC(=O)N(C)C[C@@H]1Oc2c(NC(=O)Nc3cccc4ccccc34)cccc2C(=O)N([C@H](C)CO)C[C@H]1C
outcome: inactive

O=C(/C=C/c1ccccc1)Nc1cc(S(=O)(=O)N2CCOCC2)ccc1N1CCOCC1
outcome: inactive

COc1ccc(C(CNC(=O)C(=O)Nc2ccc3c(c2)OCCO3)N2CCN(C)CC2)cc1 (stereo not drawn)
outcome: inactive

COc1ccc(C(=O)CC(=O)C(=O)Nc2c(C)cccc2C)cc1
outcome: inactive

O=C(c1ccccc1)c1ccc2nc(N3CCCCC3)c3nncn3c2c1
outcome: inactive

Cc1ccc(S(=O)(=O)NCCC(=O)NCC(=O)Nc2c(C)cccc2C)cc1C
outcome: inactive

Cc1cc(C)n2nc(Sc3ncccc3[N+](=O)[O-])nc2n1
outcome: inactive

CC(C)CN1CCC(=O)N([C@H](COc2ccccc2)c2ccccc2)CC1
outcome: inactive

CS(=O)(=O)N(CCc1ccccc1)CC(=O)N1CCCCCC1
outcome: inactive

CNC[C@@H]1Oc2ccc(NC(=O)Nc3cccc4ccccc34)cc2C(=O)N([C@H](C)CO)C[C@@H]1C
outcome: inactive

O=S(=O)(c1ccc(F)cc1)N1C[C@H]2[C@@H](c3ccccc31)[C@H](CO)N2Cc1ccccc1Cl
outcome: inactive

CO[C@@H]1CN(C)C(=O)c2cc(NS(=O)(=O)CC(F)(F)F)ccc2OC[C@@H](C)N(C)C[C@H]1C
outcome: inactive

CC1=CC(C)(C)NC(=S)N1C(C)c1ccccc1 (stereo not drawn)
outcome: inactive

O=C(NCCN1CCOCC1)c1ccc(/C=C2\Sc3ccccc3N(Cc3ccccc3F)C2=O)cc1
outcome: inactive

O=C1N[C@@H](Cc2ccccc2)COC(=O)[C@@H](Cc2ccc(F)cc2)CC/C=C/C[C@H]1CC(=O)N(CCO)Cc1ccccc1
outcome: inactive

O=C(C[C@H]1C=C[C@H](NC(=O)c2ccc(F)cc2)[C@H](CO)O1)NCc1ccncn1
outcome: inactive

O=C1CC(C(=O)N2CCN(c3ccccn3)CC2)CN1Cc1ccccc1Cl (stereo not drawn)
outcome: inactive

Cc1ccc(S(=O)(=O)N(C)C[C@H]2OCCCC[C@H](C)Oc3ccc(NS(=O)(=O)c4ccccc4)cc3C(=O)N([C@H](C)CO)C[C@@H]2C)cc1
outcome: inactive

O=C(NCC[C@H]1CC[C@@H](NS(=O)(=O)c2ccccc2F)[C@H](CO)O1)c1ccc(F)cc1
outcome: inactive

C[C@H](CO)N1C[C@H](C)[C@H](CN(C)Cc2ccncc2)Oc2c(NC(=O)C3CC3)cccc2C1=O
outcome: inactive

COc1cccc(NC(=O)N(C)C[C@H]2Oc3cc(C#CC4(O)CCCC4)ccc3S(=O)(=O)N([C@H](C)CO)C[C@H]2C)c1
outcome: inactive

Cn1cnc(S(=O)(=O)N[C@@H]2C=C[C@@H](CC(=O)NCC3CC3)O[C@H]2CO)c1
outcome: inactive

CN1C(=O)c2cc(NC(=O)Cc3cccs3)ccc2OC[C@H]2O[C@H](CC(=O)N[C@H]3CCN(Cc4ccccc4)C3)CC[C@@H]21
outcome: inactive

CCCN1CCN(CCCNC(=O)C(CC)n2nc(C)c3sc4ccccc4c3c2=O)CC1 (stereo not drawn)
outcome: inactive

COc1ccc(CN(C)C(=O)Cc2ccc(S(=O)(=O)N3CCOCC3)s2)cc1OC
outcome: inactive

CC(C)(C)[C@H]1COC(=O)CC/C=C\C[C@H](CC(=O)N(CCO)Cc2ccccc2)C(=O)N1
outcome: inactive

CC(=O)N1CCCCN2[C@H](CO)[C@H](c3ccc(C#Cc4ccccc4F)cc3)[C@@H]2C1
outcome: inactive

Cc1noc(C)c1NC(=O)N(C)C[C@H]1OCCCC[C@H](C)Oc2ccc(NS(=O)(=O)c3ccc(F)cc3)cc2C(=O)N([C@H](C)CO)C[C@@H]1C
outcome: inactive

Cc1cc(Nc2cccc(F)c2)cc(=O)n1-c1cccc(F)c1
outcome: inactive

Cc1cc(C)cc(OCC(=O)OCC(=O)N2CCc3ccccc32)c1
outcome: inactive

COCC#Cc1cnc2c(c1)C(=O)N([C@H](C)CO)C[C@H](C)[C@H](CN(C)C(=O)C1CCC1)O2
outcome: inactive

COc1ccc(OCC(=O)N2CCN(S(=O)(=O)c3ccc(Cl)s3)CC2)cc1
outcome: inactive

CCCCCCCCNC(CO)(CO)CO
outcome: inactive

C[C@@H]1CN([C@H](C)CO)S(=O)(=O)c2ccc(C3=CCCCC3)cc2O[C@@H]1CN(C)Cc1ccccc1
outcome: inactive

CN(CC(=O)NCC(=O)Nc1ccc(F)cc1)CC(=O)Nc1ccc(Cl)c(C(F)(F)F)c1
outcome: inactive
